Data from ChEMBL document CHEMBL1157539, “Thousands of chemical starting points for antimalarial lead identification” (Nature, 2010).

What follows are compounds tested on Plasmodium falciparum (assay: GSK_TCMDC: Inhibition of Plasmodium falciparum Dd2 in whole red blood cells, using parasite LDH activity as an index of growth. Test compounds present at 2uM).
Format: functional
For `O=[N+]([O-])c1ccc(Nc2nc(N/N=C/c3ccc(-c4ccc([N+](=O)[O-])cc4)o3)nc(Nc3ccccc3)n2)cc1`, the Inhibition was 74%. With `Cl.N=c1n(CCN2CCCCC2)c2ccccc2n1CC(O)c1ccc(Cl)c(Cl)c1` (stereo unspecified) the Inhibition was 97%. `CC(C)(C)c1ccc(CN2CCC(CNC(=O)c3cc(-c4ccccc4C(F)(F)F)cs3)C2)cc1.O=C(O)C(F)(F)F` (stereo unspecified) was tested, and the Inhibition was 11%. `O=c1cc(NCCCNCc2cc(Cl)cc(Cl)c2OCc2ccc(Cl)cc2)[nH]c2ccccc12` showed an Inhibition of 53%. Compound `O=C(C=Cc1cn(-c2ccccc2)nc1-c1ccccc1)N1CCN(c2ccncc2)CC1` has an Inhibition of 20%. For `Cc1cc(N2CCCC2)nc(Nc2ccc(NC(=O)c3ccc4c(c3)OCO4)cc2)n1`, the Inhibition was 67%. `N#Cc1cccc(C(O)CN(Cc2ccccc2)Cc2ccccc2)c1` (stereo unspecified) showed an Inhibition of 100%. `COc1ccc(-c2ccc(NC(=O)c3ccc(Cl)cc3)cc2)cc1CN1CCNCC1.O=C(O)C(F)(F)F` was tested, and the Inhibition was 24%. `CCCC1N=C(N)N=C(N)N1c1ccc(Cl)cc1.Cl` (stereo unspecified) was tested, and the Inhibition was 0%. Compound `CN1CCN(CCCN(Cc2csc(-c3ccc(CNCc4ccccc4)cc3)n2)C(=O)Nc2ccc3ccccc3c2)CC1.O=C(O)C(F)(F)F` has an Inhibition of 63%. `COc1ccc2nccc([C@@H](O)CN3CCC(NC(=O)c4nc(Cl)c(Cl)c(N)c4Cl)CC3)c2c1.CS(=O)(=O)O` was tested, and the Inhibition was 17%. In the case of `CNC(=O)CSc1nnc(-c2ccc(C)cc2)c(-c2ccc(C)cc2)n1`, the Inhibition is reported as 49%. Compound `CS(=O)(=O)Nc1ccc(-c2ccc3ccnc(N)c3c2)cc1.O=C(O)C(F)(F)F` has an Inhibition of 75%. Compound `COc1cccc(CN2CCN(C(c3ccccc3)c3ccccc3)CC2)c1O.O=C(O)C(=O)O` has an Inhibition of 98%. `CCCN(C(=O)c1ccccc1C)c1nnc(-c2cccc(C)c2)s1` showed an Inhibition of 67%. Work on `CC(C)CCn1c(Sc2ccc([N+](=O)[O-])cc2C(F)(F)F)nnc1-c1ccccc1Cl` yielded an Inhibition of 43%.

Each compound was assayed on HepG2 (assay: GSK_TCMDC: Percent inhibition of human HepG2 cell line. Test compounds present at 10uM.).
Format: functional
With `COc1ccc(CCN(C)CCCN2CCC(NC(=O)c3cccc4c(=O)c5ccccc5[nH]c34)CC2)cc1OC.O=C(O)C(=O)O` the Inhibition was 19%. For `COc1ccc(CN2CCC(CNC(C)c3cccc4ccccc34)CC2)cc1.O=C(O)C(F)(F)F` (stereo unspecified), the Inhibition was 58%. With `COC(=O)c1cc(NC(=O)Nc2ccc(Cn3ncc(N4CCCNCC4)c(Cl)c3=O)cc2)cc(C(=O)OC)c1.O=C(O)C(F)(F)F` the Inhibition was 0%. Compound `Cc1cc(N2CCCC2)nc(Nc2ccc(NC(=O)c3ccccc3C)cc2)n1` has an Inhibition of 22%. Work on `CCc1ccc(S(=O)(=O)Nc2ccc(CCN(C)C3CCN(C)CC3)cc2)cc1` yielded an Inhibition of 25%. With `CCc1ccccc1N1CCN(CCCC(=O)c2ccc(NC(=O)c3ccc(Cl)cc3)cc2)CC1` the Inhibition was 17%. `Fc1ccccc1C=NN=c1cc[nH]c2ccccc12` was tested, and the Inhibition was 8%. In the case of `COc1ccc(S(=O)(=O)NCCCC2CCN(CCCCCNC(=O)C=Cc3ccc(Cl)c(Cl)c3)CC2)cc1`, the Inhibition is reported as 24%. `O=C(/C=C/c1ccccc1Cl)NC1CCC(CN2CCC(c3c[nH]c4ccncc34)CC2)CC1` (stereo unspecified) showed an Inhibition of 19%. Work on `Oc1ccc2ccccc2c1C=NNc1nc(=Nc2ccccc2)nc(N2CCOCC2)[nH]1` yielded an Inhibition of 66%. With `C=CC(=O)Nc1ccc(Cl)cc1C(O)c1ccccc1` (stereo unspecified) the Inhibition was 0%. Work on `CCCn1cnc2cc(C(=O)Nc3ccc(-c4cccc(CN(C)C)c4)cc3)ccc2c1=O` yielded an Inhibition of 26%. `COc1cccc(-n2ncc3c(N/N=C/c4ccc(CN(C)CCN(C)C)cc4)ncnc32)c1` showed an Inhibition of 29%. Compound `Cc1ccc(NC(=O)c2ccc(NCCCN3CC(C)CC(C)C3)c([N+](=O)[O-])c2)cc1F` (stereo unspecified) has an Inhibition of 18%. `O=C(CSc1nnc(O)n1Cc1ccccc1)Nc1ccccc1-c1ccccc1` gave an Inhibition of 0%. With `Fc1ccc(CNc2ccc3ncc(-c4cccnc4)n3n2)cc1` the Inhibition was 7%. `Cc1cc(N[C@@H](CC(C)C)C(=O)NCc2cccs2)nc(NCCc2ccccc2)n1.O=C(O)C(F)(F)F` was tested, and the Inhibition was 1%. For `O=S(=O)(Nc1cccc(CCN2CCC(N3CCCCC3)CC2)c1)c1cccc(C(F)(F)F)c1`, the Inhibition was 25%. For `O=C(O)C(F)(F)F.c1ccc2[nH]c(-c3ccc(-c4ccc(CNCCc5ccncc5)cc4)s3)nc2c1`, the Inhibition was 28%. In the case of `O=C(Nc1ccccc1)Nc1ccc(-c2cccc(-c3nc4cc(C(F)(F)F)ccc4[nH]3)c2)cc1`, the Inhibition is reported as 59%. `O=C(Cc1ccc[n+]([O-])c1)Nc1cccc(-c2cccc(-c3nc4cc(F)ccc4[nH]3)c2)c1` gave an Inhibition of 28%. `CS(=O)(=O)c1ccc(CCNCc2ccc(-c3ccc(CN(C(=O)c4cccc(C#N)c4)C4CCN(Cc5ccccc5)CC4)cc3)nc2)cc1.O=C(O)C(F)(F)F` showed an Inhibition of 20%. With `CC(O)C1CCCCN1C(=O)c1cccc(-c2ccc(-c3nc4cc(F)ccc4[nH]3)cc2)c1` (stereo unspecified) the Inhibition was 46%. `O=C(Nc1cccc([N+](=O)[O-])c1)Nc1ccc(Cl)c(C(F)(F)F)c1` gave an Inhibition of 15%. For `O=[N+]([O-])c1ccc(Nc2nc(N/N=C/c3ccc(-c4ccc([N+](=O)[O-])cc4)o3)nc(Nc3ccccc3)n2)cc1`, the Inhibition was 0%. Work on `Cl.N=c1n(CCN2CCCCC2)c2ccccc2n1CC(O)c1ccc(Cl)c(Cl)c1` (stereo unspecified) yielded an Inhibition of 50%. For `CC(C)(C)c1ccc(CN2CCC(CNC(=O)c3cc(-c4ccccc4C(F)(F)F)cs3)C2)cc1.O=C(O)C(F)(F)F` (stereo unspecified), the Inhibition was 61%. In the case of `O=c1cc(NCCCNCc2cc(Cl)cc(Cl)c2OCc2ccc(Cl)cc2)[nH]c2ccccc12`, the Inhibition is reported as 6%. With `O=C(C=Cc1cn(-c2ccccc2)nc1-c1ccccc1)N1CCN(c2ccncc2)CC1` the Inhibition was 11%. Work on `Cc1cc(N2CCCC2)nc(Nc2ccc(NC(=O)c3ccc4c(c3)OCO4)cc2)n1` yielded an Inhibition of 26%. `N#Cc1cccc(C(O)CN(Cc2ccccc2)Cc2ccccc2)c1` (stereo unspecified) showed an Inhibition of 12%. `COc1ccc(-c2ccc(NC(=O)c3ccc(Cl)cc3)cc2)cc1CN1CCNCC1.O=C(O)C(F)(F)F` gave an Inhibition of 14%. In the case of `CCCC1N=C(N)N=C(N)N1c1ccc(Cl)cc1.Cl` (stereo unspecified), the Inhibition is reported as 14%. For `CN1CCN(CCCN(Cc2csc(-c3ccc(CNCc4ccccc4)cc3)n2)C(=O)Nc2ccc3ccccc3c2)CC1.O=C(O)C(F)(F)F`, the Inhibition was 12%. Work on `COc1ccc2nccc([C@@H](O)CN3CCC(NC(=O)c4nc(Cl)c(Cl)c(N)c4Cl)CC3)c2c1.CS(=O)(=O)O` yielded an Inhibition of 16%. With `CNC(=O)CSc1nnc(-c2ccc(C)cc2)c(-c2ccc(C)cc2)n1` the Inhibition was 2%. Work on `CS(=O)(=O)Nc1ccc(-c2ccc3ccnc(N)c3c2)cc1.O=C(O)C(F)(F)F` yielded an Inhibition of 31%. `COc1cccc(CN2CCN(C(c3ccccc3)c3ccccc3)CC2)c1O.O=C(O)C(=O)O` gave an Inhibition of 6%. For `CCCN(C(=O)c1ccccc1C)c1nnc(-c2cccc(C)c2)s1`, the Inhibition was 8%. `CC(C)CCn1c(Sc2ccc([N+](=O)[O-])cc2C(F)(F)F)nnc1-c1ccccc1Cl` showed an Inhibition of 0%.
